Reference: the supplement of paper PMC11219838
A number with no mark means an inactive call.

tested on: Caenorhabditis elegans L1 (N2); assay: survival and reproduction score of C. elegans L1 (0: 0-10 living worms, 1: 11-20, 2: 21-50, 3: >50, 4: overgrown) (score 0-4); higher = more worms, less nematicidal, active = 1 or less; extreme values may be limits of the assay; details: 60 µM; 6 days; temperature: 20 °C
How it was run: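 Synchronized C. elegans N2 L1s (about 20 per well) were grown in 96-well plates in liquid NGM with E. coli HB101 and compound at 60 µM final (0.6% v/v DMSO), shaken sealed at 200 rpm and 20 °C for 6 days. The ordinal score for survival and reproduction counted living worms per well under a dissection microscope. The scale ran 0 (0–10 worms) to 4 (overgrown, starved), averaged over two biological replicates.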

| SMILES | survival and reproduction score |
| --- | --- |
| O=C(CSc1nnc(-c2ccccc2)o1)Nc1ccc(F)cc1F | 4 |
| Clc1ccc(-c2nc(-c3ccc4c(c3)OCO4)no2)cc1 | 4 |
| O=C(CSc1nnc(-c2ccccc2Cl)o1)Nc1ccccn1 | 4 |
| Cc1ccc(-c2nnc(SCc3ccc(Br)cc3)o2)cc1 | 4 |
| CCCCCOC(=O)CSc1nnc(-c2ccc(Cl)cc2Cl)o1 | 4 |
| COc1cccc(-c2noc(CSc3ccc(Cl)cc3)n2)c1 | 4 |
| COc1cccc(-c2noc(COc3ccc(Br)cc3)n2)c1 | 4 |
| c1ccc(COc2cccc(-c3nc(-c4ccncc4)no3)c2)cc1 | 4 |
| Brc1cccc(-c2nc(-c3ccccc3)no2)c1 | 0 (active) |
| COc1ccc(-c2nnc(SCC(=O)Nc3cccc(Cl)c3Cl)o2)cc1 | 4 |
| COc1ccc(NC(=O)CSc2nnc(-c3ccccc3C)o2)cc1 | 4 |
| CCCc1nnc(CSc2nnc(-c3ccc(Cl)cc3)o2)o1 | 1 (active) |
| COc1ccc(-c2nnc(SCc3ccc(Cl)cc3Cl)o2)cc1 | 4 |
| COc1ccc(-c2nnc(SCC(=O)N(C)c3ccccc3)o2)cc1 | 4 |
| CC(Oc1ccc(C(C)(C)C)cc1)c1nc(-c2ccncc2)no1 (stereo not drawn) | 4 |
| Brc1ccc(OCc2nc(-c3cccs3)no2)cc1 | 4 |
| Cc1cc(C)c(C)c(OCc2nc(-c3cccnc3)no2)c1 | 4 |
| O=C(Nc1ccccc1-c1nc(-c2cccnc2)no1)c1ccc(Cl)cc1 | 4 |
| Cc1ccc(-c2nc(-c3ccccc3)no2)cc1Cl | 3 |

| SMILES | survival and reproduction score |
| --- | --- |
| Cc1ccc(-c2nnc(SCc3ccccc3C#N)o2)cc1 | 4 |
| c1cc(-c2noc(C34CC5CC(CC(C5)C3)C4)n2)ccn1 | 4 |
| Fc1cccc(Cl)c1CSc1nnc(-c2ccccc2)o1 | 4 |
| CCn1c(SCc2nnc(-c3ccccc3)o2)nnc1-c1ccco1 | 4 |
| COc1ccc(-c2nnc(SCc3csc(N)n3)o2)cc1 | 4 |
| Cc1ccccc1CSc1nnc(-c2ccco2)n1C | 2 |
| Brc1ccc(OCc2nc(-c3ccncc3)no2)cc1 | 4 |
| Brc1ccccc1-c1nc(-c2ccc3c(c2)OCO3)no1 | 4 |
| CCOC(=O)c1c(NC(=O)CSc2nnc(-c3ccccc3OCC)o2)sc(C(C)=O)c1C | 4 |
| Cc1ccc(OC(C)c2nc(-c3ccncc3)no2)cc1C (stereo not drawn) | 4 |
| Fc1ccc(-c2noc(COc3cccc(Cl)c3)n2)cc1 | 4 |
| CCOc1cc(-c2nc(-c3ccccc3OC)no2)cc(OCC)c1OCC | 4 |
| COc1cccc(-c2noc(COc3ccc4ccccc4c3)n2)c1 | 4 |
| COc1cccc(-c2noc(COc3ccc(C)cc3C)n2)c1 | 4 |
| CCOc1ccccc1-c1nc(-c2ccc(NC(=O)c3ccncc3)cc2)no1 | 4 |
| Cc1ccc(C)c(OCc2nc(-c3cccnc3)no2)c1 | 4 |
| Cc1ccc(-c2nc(-c3ccccc3)no2)cc1C | 4 |
| Cn1c(SCc2nnc(-c3ccccc3)o2)nnc1-c1ccco1 | 4 |
| Fc1ccccc1-c1nc(-c2ccc(Cl)cc2)no1 | 1 (active) |
